Where “and” joins values, the source holds several entries; their conditions need not be identical. Identical values can stand only once. Results filed as inconclusive are left out. A structure can be active in one record and inactive in another. Calls of active or inactive are those of the source. The calls were made as follows, unless noted: active = hit-call score of the fitted dose curve at least 0.9, where 1 is the maximum; inactive = score below 0.9.
What was measured:
[1] = read-out: Interleukin-8 (IL8), CXCL8 (gene 3576); experiment: BSK_3C_IL8: BioMAP Diversity Plus: 3C Assay for Interleukin-8 (IL8) Biomarker Activity (AID 2283020); details: primary human endothelial cells (HUVEC); actives raise or lower the signal
Outline: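 HUVEC, 3C stimulation; 24 h compound exposure; IL-8 read by ELISA; gain or loss of signal fitted relative to DMSO control.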

[2] = read-out: Monokine induced gamma interferon (MIG), CXCL9 (gene 4283); experiment: BSK_3C_MIG: BioMAP Diversity Plus: 3C Assay for Monokine induced gamma interferon (MIG) Biomarker Activity (AID 2283021); details: primary human endothelial cells (HUVEC); actives raise or lower the signal;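 as to AC50: MIG protein level measured by immunoassay in the treated endothelial cultures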
Outline: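 HUVEC, 3C system; 24 h chemical exposure; MIG by ELISA; bidirectional fit vs DMSO baseline.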

[3] = target: human Vitamin D Receptor (VDR), VDR (gene 7421) (UniProt P11473); experiment: ATG_VDR_TRANS: Attagene TRANS-FACTORIAL HepG2 Assay for human Vitamin D Receptor (VDR) (AID 2283022; active = hit-call score of the fitted dose curve at least 0.9, where 1 is the maximum)
Outline: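 Multiplexed TRANS reporter in HepG2; 24 h treatment; reporter mRNA by RT-PCR plus capillary electrophoresis; upregulation scored relative to DMSO.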

[4] = BSK_3C_SRB: Viability Assessment in the BioMAP Diversity Plus: 3C Assay (AID 2283023); details: primary human endothelial cells (HUVEC);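 also: cells read 24 h after compound dosing; fitted both ways against DMSO so a hit may be signal rise or drop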
Outline: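 Overt cytotoxicity is gauged in parallel confluent HUVEC cultures by SRB total-protein staining at the time of biomarker measurement, 24 h after dosing. Gain or loss of signal is fitted versus DMSO.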

[5] = read-out: Matrix Metallopeptidase 1 (MMP1), MMP1 (gene 4312); experiment: BSK_BE3C_MMP1: BioMAP Diversity Plus: BE3C Assay for Matrix Metallopeptidase 1 (MMP1) Biomarker Activity (AID 2283024); details: primary human bronchial epithelial cells; actives raise or lower the signal
Outline: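 ELISA read-out of MMP1 in human lung bronchial epithelial primary cultures, 24 h post-dose; bidirectional curve fit vs DMSO baseline, gain or loss of signal scored.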

[6] = read-out: Pselectin, SELP (gene 6403); experiment: BSK_4H_Pselectin: BioMAP Diversity Plus: 4H Assay for Pselectin Biomarker Activity (AID 2283026); details: primary human endothelial cells (HUVEC); actives raise or lower the signal
Outline: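 HUVEC, 24 h chemical exposure; P-selectin read by ELISA. Bidirectional curve fit vs DMSO baseline; gain or loss of signal scored.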

[7] = BSK_4H_SRB: Viability Assessment in the BioMAP Diversity Plus: 4H Assay (AID 2283027); details: primary human endothelial cells (HUVEC);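 also: cells exposed to compound for 24 h before staining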;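 as to AC50: curves fitted both ways versus DMSO so AC50 may be loss or gain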
Outline: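 Cytotoxicity readout: sulforhodamine B (0.1%) staining of total protein after 10% TCA fixation, measured at 560 nm in human umbilical vein endothelium at 24 h. DMSO set the baseline; fitting was bidirectional.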

[8] = BSK_BE3C_SRB: Viability Assessment in the BioMAP Diversity Plus: BE3C Assay (AID 2283028); details: primary human bronchial epithelial cells;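 also: measured 24 h after chemical dosing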;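 as to AC50: fitted both ways so AC50 may mark signal gain or loss versus DMSO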
Outline: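 SRB total-protein staining (0.1%, after TCA fixation) of chemically dosed human bronchial epithelial primary cells at 24 h; DMSO serves as the negative control for bidirectional curve fitting.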

[9] = read-out: Thrombomodulin, THBD (gene 7056); experiment: BSK_3C_Thrombomodulin: BioMAP Diversity Plus: 3C Assay for Thrombomodulin Biomarker Activity (AID 2283029); details: primary human endothelial cells (HUVEC); actives raise or lower the signal
Outline: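 HUVEC, 3C conditions; compound 24 h; thrombomodulin by ELISA; bidirectional curve fit vs DMSO baseline; parallel SRB total-protein staining for cytotoxicity.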

[10] = BSK_3C_Vis: BioMAP Diversity Plus: 3C Assay for Morphology Visualization (AID 2283025); details: primary human endothelial cells (HUVEC);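 also: fitted both ways so gain or loss versus DMSO counts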;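 as to AC50: light microscopy image of cell morphology used as background control; cells imaged 24 h after dosing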
Outline: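 HUVEC, 3C system; light microscopy of morphology at 24 h post-dose. Bidirectional fit vs DMSO baseline. Secondary readout, background-control function.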

Measured: AC50

human Vitamin D Receptor (VDR), VDR (gene 7421), sequence (P11473 whole entry, looked up): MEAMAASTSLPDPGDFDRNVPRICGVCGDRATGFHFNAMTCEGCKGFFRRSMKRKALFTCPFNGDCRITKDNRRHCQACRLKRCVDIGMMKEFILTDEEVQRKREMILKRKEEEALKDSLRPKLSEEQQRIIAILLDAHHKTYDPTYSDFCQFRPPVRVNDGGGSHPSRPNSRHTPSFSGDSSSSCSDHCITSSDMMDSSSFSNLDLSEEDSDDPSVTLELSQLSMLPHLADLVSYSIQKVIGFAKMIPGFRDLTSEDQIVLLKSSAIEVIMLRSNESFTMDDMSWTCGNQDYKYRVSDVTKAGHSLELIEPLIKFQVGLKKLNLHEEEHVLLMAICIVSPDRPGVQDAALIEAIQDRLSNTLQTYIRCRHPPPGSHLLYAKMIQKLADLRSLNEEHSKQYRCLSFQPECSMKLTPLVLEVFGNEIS

FC(F)(F)C(F)(F)C(F)(F)N(C(F)(F)C(F)(F)C(F)(F)F)C(F)(F)C(F)(F)C(F)(F)F
inactive: [1] | [2] | [3] | [4] | [5] | [6] | [7] | [8] | [9]

Oc1ccc(Nc2ccccc2)cc1
active: [1] 0.0694 µM
inactive: [2] | [3] | [4] | [5] | [10] | [6] | [7] | [8] | [9]

FC(F)(F)C(F)(F)C(F)(F)C(F)(F)C(F)(F)C(F)(F)C(F)(F)C(F)(F)CCS
inactive: [1] | [2] | [3] | [4] | [5] | [6] | [7] | [8] | [9]

O=C(Cl)C(F)(F)C(F)(F)C(F)(F)C(F)(F)C(F)(F)C(F)(F)C(F)(F)C(F)(F)F
active: [1] 41 µM | [5] 50.8 µM and 51.7 µM and 52 µM | [7] 30 µM | [8] 58.5 µM and 46.6 µM and 47.3 µM
inactive: [1] | [2] | [3] | [6] | [7] | [9]

CC(=O)Nc1ccc(N=Nc2cc(C)ccc2O)cc1
inactive: [1] | [2] | [4] | [7] | [8]
active: [5] 24.7 µM | [10] 39.6 µM | [6] 15.2 µM | [9] 7.5 µM

CCN(CC)c1ccc2c(C)cc(=O)oc2c1
active: [10] 37.5 µM
inactive: [1] | [2] | [4] | [5] | [6] | [7] | [8] | [9]

O[Si](c1ccccc1)(c1ccccc1)c1ccccc1
inactive: [1] | [2] | [3] | [5] | [8] | [9]
active: [10] 37.4 µM | [6] 26.8 µM | [7] 13.8 µM

O=C(CC(=O)C(F)(F)C(F)(F)F)C(F)(F)F
inactive: [1] | [2] | [3] | [5] | [6] | [7] | [8] | [9]

CO[Si](OC)(c1ccccc1)c1ccccc1
active: [1] 20 µM | [4] 36.9 µM | [10] 37.4 µM
inactive: [2] | [3] | [5] | [6] | [7] | [8] | [9]

C=C(C)C(=O)OCC(F)(F)C(F)(F)C(F)(F)C(F)(F)C(F)(F)C(F)(F)C(F)(F)F
inactive: [1] | [2] | [3] | [5] | [6] | [7] | [8] | [9]
active: [5] 3.2 µM

CCc1ccc(C(c2ccc(CC)cc2)C(Cl)Cl)cc1
active: [1] 11.6 µM | [4] 12.5 µM | [5] 7.64 µM | [10] 13 µM | [7] 15 µM
inactive: [2] | [6] | [8] | [9]

Nc1ccc([N+](=O)[O-])cc1O
inactive: [1] | [2] | [3] | [4] | [5] | [10] | [6] | [7] | [8] | [9]

CC(C)(C)C(=O)CC(=O)C(F)(F)C(F)(F)C(F)(F)F
inactive: [1] | [2] | [3] | [5] | [6] | [7] | [8]
active: [6] 5.95 µM | [9] 41.2 µM and 47.3 µM

OCC(F)(F)C(F)(F)C(F)(F)C(F)(F)C(F)(F)C(F)F
inactive: [1] | [2] | [3] | [4] | [5] | [6] | [7] | [8] | [9]

FC(F)(F)C(F)(F)C(F)(F)C(F)(F)C(F)(F)C(F)(F)CCS
inactive: [1] | [2] | [3] | [4] | [5] | [6] | [7] | [8] | [9]

C=C(C)C(=O)OCCC(F)(F)C(F)(F)C(F)(F)C(F)(F)C(F)(C(F)(F)F)C(F)(F)F
inactive: [1] | [2] | [3] | [4] | [5] | [6] | [7] | [8] | [9]

CCc1c(Br)c(Br)c(Br)c(Br)c1Br
inactive: [1] | [2] | [3] | [4] | [5] | [10] | [6] | [7] | [8] | [9]

CCCCCCCOC(=O)c1ccccc1C(=O)OCCCCCCC
inactive: [1] | [2] | [4] | [5] | [10] | [6] | [7] | [8] | [9]

CCCCCCC(C)OC(=O)CCCCC(=O)OC(C)CCCCCC (stereo not drawn)
inactive: [1] | [2] | [4] | [5] | [10] | [6] | [7] | [8] | [9]

O=C(O)C(F)(OC(F)(F)C(F)(OC(F)(F)C(F)(F)C(F)(F)F)C(F)(F)F)C(F)(F)F (stereo not drawn)
inactive: [1] | [2] | [3] | [5] | [6] | [7] | [8] | [9]

CC(CCl)OP(=O)(OC(C)CCl)OC(C)CCl (stereo not drawn)
inactive: [1] | [2] | [4] | [5] | [10] | [6] | [7] | [8] | [9]

FC(F)(F)C(F)(F)C(F)(F)C(F)(F)C(F)(F)C(F)(F)C(F)(F)C(F)(F)F
inactive: [1] | [2] | [3] | [4] | [5] | [6] | [7] | [8] | [9]

OCC(F)(F)C(F)(F)C(F)(F)C(F)(F)C(F)(F)C(F)(F)F
active: [6] 43.6 µM
inactive: [1] | [2] | [3] | [5] | [6] | [7] | [8] | [9]

FC(F)(F)C(F)(F)C(F)(F)C(F)(F)C(F)(F)CCI
inactive: [1] | [2] | [3] | [4] | [6] | [7] | [8] | [9]
active: [5] 30 µM and 19.5 µM

O=C(O)C(F)(F)C(F)(F)C(F)(F)C(F)(F)F
inactive: [1] | [2] | [3] | [5] | [6] | [7] | [8] | [9]
active: [9] 31.2 µM

CCO[Si](CCC(F)(F)C(F)(F)C(F)(F)C(F)(F)C(F)(F)C(F)(F)F)(OCC)OCC
active: [9] 0.638 µM
inactive: [1] | [2] | [3] | [4] | [5] | [6] | [7] | [8] | [9]

O=C(O)C=C(C(F)(F)F)C(F)(F)F
active: [6] 22.4 µM and 21.1 µM
inactive: [1] | [2] | [3] | [5] | [7] | [8] | [9]

O=C(O)C(F)(F)C(F)(F)C(F)(F)C(F)(F)C(F)(F)C(F)(F)C(F)(F)C(F)(F)Cl
active: [1] 45.1 µM | [2] 55.1 µM | [4] 52.5 µM and 45.1 µM | [5] 7.12 µM and 55.3 µM | [7] 49.7 µM and 52.2 µM | [8] 41.3 µM and 29.4 µM | [9] 48.5 µM and 45.4 µM
inactive: [1] | [2] | [3] | [6]

CS(C)(=O)=O
inactive: [1] | [2] | [4] | [5] | [10] | [6] | [7] | [8] | [9]

FC(F)(F)C(F)(F)C(F)(F)C(F)(F)C(F)(F)C(F)(F)C(F)(F)Br
inactive: [1] | [2] | [3] | [4] | [5] | [6] | [7] | [8] | [9]
active: [9] 1.29 µM

CCCCOCCOCCOC(=O)CCCCC(=O)OCCOCCOCCCC
inactive: [1] | [2] | [3] | [4] | [5] | [10] | [6] | [7] | [8] | [9]

FC(F)(F)C(F)(F)CNCC(F)(F)C(F)(F)F
inactive: [1] | [2] | [4] | [5] | [6] | [7] | [8] | [9]
active: [1] 30 µM

CCCCC(CC)COP(=O)(O)OCC(CC)CCCC (stereo not drawn)
inactive: [1] | [2] | [4] | [5] | [6] | [7] | [8] | [9]
active: [4] 27.7 µM

FC(F)(Br)C(F)(F)C(F)(F)C(F)(F)C(F)(F)C(F)(F)Br
inactive: [1] | [2] | [3] | [5] | [6] | [7] | [8] | [9]

O=C(O)C(F)(F)C(F)(F)F
inactive: [1] | [2] | [3] | [5] | [6] | [7] | [8] | [9]

CCCCCCCCCCCCCCCC[N+](C)(C)Cc1ccccc1
inactive: [3] | [4]
active: [1] 7.59 µM | [2] 4.12 µM | [5] 9.34 µM | [10] 2.96 µM | [6] 4.62 µM | [7] 5.09 µM | [8] 5.04 µM | [9] 5.17 µM

O=S(=O)(OCCOC(F)(F)F)C(F)(F)F
inactive: [1] | [2] | [3] | [4] | [5] | [6] | [7] | [8] | [9]

O=P(O)(O)OCCC(F)(F)C(F)(F)C(F)(F)C(F)(F)C(F)(F)C(F)(F)F
inactive: [1] | [2] | [5] | [6] | [7] | [8] | [9]

FC(F)(F)C(F)(F)C(F)(F)C(F)(F)C(F)(F)C(F)(F)CC1CO1 (stereo not drawn)
inactive: [1] | [2] | [5] | [6] | [7] | [8] | [9]

From PubChem BioAssay (EPA / NIEHS)
